Results as given in PubChem BioAssay AID2762 (National Center for Advancing Translational Sciences (NCATS), 2010).
Records with an inconclusive call do not appear. Calls of active or inactive are those of the source. Calls follow the shape of the dose curve; as a rule, active = well fitted inhibition curve with a large enough effect; inconclusive = small, poorly fitted or top-dose-only effect, or effect the other way; inactive = no such curve, though single readings can be large or run the other way.

Molecular target: Nuclear receptor ROR-gamma (Mus musculus) (UniProt P51450)
Sequence (P51450 whole entry, looked up): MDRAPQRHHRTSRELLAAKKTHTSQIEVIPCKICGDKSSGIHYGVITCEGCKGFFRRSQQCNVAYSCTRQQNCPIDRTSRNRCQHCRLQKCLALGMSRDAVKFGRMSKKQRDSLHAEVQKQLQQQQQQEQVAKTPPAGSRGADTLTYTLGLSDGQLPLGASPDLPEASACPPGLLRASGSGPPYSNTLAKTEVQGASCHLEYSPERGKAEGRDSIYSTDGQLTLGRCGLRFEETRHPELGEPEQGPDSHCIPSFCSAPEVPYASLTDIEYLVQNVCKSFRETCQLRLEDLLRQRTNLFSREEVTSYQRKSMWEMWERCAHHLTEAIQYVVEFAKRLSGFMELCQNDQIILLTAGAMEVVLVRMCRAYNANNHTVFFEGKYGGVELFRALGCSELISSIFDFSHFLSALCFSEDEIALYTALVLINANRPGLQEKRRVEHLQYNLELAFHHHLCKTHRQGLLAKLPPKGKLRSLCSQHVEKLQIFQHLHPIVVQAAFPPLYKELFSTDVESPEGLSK
Assay: Concentration response confirmation assay for inhibitors of ROR gamma transcriptional activity
Conditions: Drosophila S2 Gal4-RORgamma UAS-luciferase, 20 h; series mostly up to 46.1 µM
Summary of the method: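 Compounds are pin-transferred onto Drosophila Schneider cells expressing a copper-inducible Gal4–ROR gamma transactivation domain fusion. After 1 hr, copper sulfate is added to 700 uM final; luciferase is read 20 hr later.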

| Structure (SMILES) | Potency |
| --- | --- |
| CCN1C(=O)/C(=C/c2ccc(N3CCCC3)cc2)NC1=S | 6.28 µM (active) |
| O=C1CC(c2ccc(F)cc2)CC(O)=C1C1NCCc2ccccc21 (stereo not given) | inactive |
| c1ccc(Cn2c(-c3ccccc3)c[n+]3c2SCCC3)cc1 | inactive |
| CC(C)CC(=O)NS(=O)(=O)c1ccc(N)cc1 | inactive |
| CCOc1ccc2nc(NC(=O)c3cnccn3)sc2c1 | 3.15 µM (active) |
| CCOC(=O)c1oc2cccc(OCC(O)CNC(C)C)c2c1C (stereo not given) | inactive |
| CN(Cc1nc2ccccc2c(=O)[nH]1)Cc1nc2ccsc2c(=O)[nH]1 | 1.41 µM (active) |
| COC(=O)c1ccc2nc(Nc3nc4ccc(F)cc4s3)sc2c1 | 0.315 µM (active) |
| CCC(C)[C@H](NC(=O)NCc1ccco1)C(=O)O (stereo not given in full) | inactive |
| N=C1S/C(=C\c2ccco2)C(=O)N1c1nccs1 | 0.141 µM (active) |
| NC(=O)/C=C/C(=O)Nc1ccc(Cl)cc1 | 8.88 µM (active) |
| CCN(CC)c1ccc2cc(-c3nc4ccccc4[nH]3)c(=O)oc2c1 | 3.97 µM (active) |
| Oc1ccccc1-c1cc(-c2ccc3c(c2)OCCO3)n[nH]1 | 11.2 µM (active) |
| COc1ccc2nc(NC(=O)c3sc4nc(C)cc(C)c4c3N)sc2c1 | 0.0199 µM (active) |
| Cc1cccc(-c2ocnc2C(=O)Nc2ccccc2NC(=O)c2ccccn2)c1 | 2.23 µM (active) |
| CCOC(=O)c1sc(NC(=O)c2ccc(S(=O)(=O)N(C)C)cc2)nc1C | 0.0791 µM (active) |
| Cc1ccc2nc(-c3ccc(NC(=O)COC(=O)c4ccc(=O)[nH]c4)cc3)sc2c1 | 1.41 µM (active) |
| Cc1cc(NC(=S)NC(=O)/C=C/c2ccc(S(=O)(=O)N3CCOCC3)cc2)ccc1Br | 7.05 µM (active) |
| O=c1c2cc(Br)ccc2[nH]c(=S)n1Cc1cccnc1 | 11.2 µM (active) |
| Cc1cc(C)nc(-n2nc(C)cc2NC(=O)CNC(C)c2ccccc2)n1 (stereo not given) | 6.28 µM (active) |
| Cc1cc(-c2ccccc2)nc(N2CCC(C(=O)NCc3ccccc3Cl)CC2)n1 | inactive |
| Cc1cc(C)c2sc(NC(=O)c3ccc(N4C(=O)CCC4=O)cc3)nc2c1 | 0.0705 µM (active) |
| O=C(CN1CCCCCC1)Nc1ccc(S(=O)(=O)N2CCOCC2)cc1 | inactive |
| O=C1NC2=C(C(=O)CCC2)C(c2ccccc2)N1 (stereo not given) | inactive |
| COc1ccc(OC)c(/C=C2\SC(=S)N(C(C(=O)O)c3ccccc3)C2=O)c1 (stereo not given) | inactive |
| COc1ccc(-n2ncc(Cl)c(Cl)c2=O)cc1 | 8.88 µM (active) |
| Cc1cccc(-c2nc3cc(NC(=O)C4CCCO4)ccc3o2)c1 (stereo not given) | 0.396 µM (active) |
| CC(C)(C)S(=O)(=O)c1cnc2c(-c3ccc(F)cc3)cnn2c1N | 11.2 µM (active) |
| O=[N+]([O-])c1ccccc1/C=C/C=N/n1c(-c2ccc(Cl)cc2)n[nH]c1=S | inactive |
| CCOC(=O)C(C(=O)OCC)C(C(=O)OCC)N1CCOCC1 (stereo not given) | 3.15 µM (active) |
